Data as given in ChEMBL document CHEMBL3988442, “University of Dundee, Small-Polar-MMV Screening Library” (2021).
For some of these results: Potency and affinity values are given separately.

What was measured:
Design in all cases: scale not given: direction of the effect not stated beside the values
[1] = target: Protein translocase subunit SecA (Escherichia coli (strain K12)) (UniProt P10408); test: Assay to Identify E. coli SecA ATPase Inhibitors; type: functional; details: 30 µM
[2] = target: T1, Ubiquitin-activating enzyme e1, putative (Leishmania donovani (strain BPK282A1)) (UniProt E9BSI1); test: Leishmania donovani Ubiquitin Activating Enzyme (LdE1); type: functional; details: 30 µM
T1 sequence (whole entry): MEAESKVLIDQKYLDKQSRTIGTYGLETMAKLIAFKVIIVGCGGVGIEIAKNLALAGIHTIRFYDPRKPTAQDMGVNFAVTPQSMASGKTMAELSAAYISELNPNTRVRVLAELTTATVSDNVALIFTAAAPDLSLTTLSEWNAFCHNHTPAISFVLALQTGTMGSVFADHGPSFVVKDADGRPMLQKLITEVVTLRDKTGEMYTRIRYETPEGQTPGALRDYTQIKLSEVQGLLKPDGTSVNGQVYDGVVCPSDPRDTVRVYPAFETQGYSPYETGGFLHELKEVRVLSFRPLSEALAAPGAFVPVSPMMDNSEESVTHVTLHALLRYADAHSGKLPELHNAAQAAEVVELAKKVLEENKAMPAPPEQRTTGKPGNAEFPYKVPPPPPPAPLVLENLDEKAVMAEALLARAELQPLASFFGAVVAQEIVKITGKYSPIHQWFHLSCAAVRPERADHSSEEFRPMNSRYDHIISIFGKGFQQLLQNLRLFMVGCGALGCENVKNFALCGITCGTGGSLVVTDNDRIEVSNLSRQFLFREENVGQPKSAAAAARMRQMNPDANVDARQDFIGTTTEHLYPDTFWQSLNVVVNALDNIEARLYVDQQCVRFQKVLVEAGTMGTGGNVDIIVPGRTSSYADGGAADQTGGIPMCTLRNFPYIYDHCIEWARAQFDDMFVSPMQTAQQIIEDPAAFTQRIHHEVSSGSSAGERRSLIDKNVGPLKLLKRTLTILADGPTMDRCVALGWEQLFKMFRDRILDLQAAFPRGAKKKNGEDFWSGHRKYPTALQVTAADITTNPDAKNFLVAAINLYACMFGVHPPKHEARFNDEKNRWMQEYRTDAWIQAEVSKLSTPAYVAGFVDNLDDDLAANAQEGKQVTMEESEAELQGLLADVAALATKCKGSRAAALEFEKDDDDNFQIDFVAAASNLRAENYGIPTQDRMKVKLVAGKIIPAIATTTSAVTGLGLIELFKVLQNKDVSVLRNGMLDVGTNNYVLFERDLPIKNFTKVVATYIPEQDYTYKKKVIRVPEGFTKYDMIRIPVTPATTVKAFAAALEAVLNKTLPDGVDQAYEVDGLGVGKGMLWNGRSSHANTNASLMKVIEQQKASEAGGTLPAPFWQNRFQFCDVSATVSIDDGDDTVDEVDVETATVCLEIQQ

[3] = target: Sialic acid-binding Ig-like lectin 9 (Homo sapiens) (UniProt Q9Y336); test: Hs-Siglec9 ALPHAscreen SOP 20170721; details: 10 µM
Trypanosoma cruzi = test: Trypanosoma cruzi phosphomannomutase and mannose-1-phosphate guanylyltransferase assay; type: functional; details: 10 µM
[4] = target: T2, Arginase-2, mitochondrial (Homo sapiens) (UniProt P78540); test: in vitro enzyme assay to detect the production of urea directly proportional to the activity of Arginase II; type: functional; details: 33.3 µM; note: in the data most compounds retested in dose-response had high values
T2 sequence (whole entry): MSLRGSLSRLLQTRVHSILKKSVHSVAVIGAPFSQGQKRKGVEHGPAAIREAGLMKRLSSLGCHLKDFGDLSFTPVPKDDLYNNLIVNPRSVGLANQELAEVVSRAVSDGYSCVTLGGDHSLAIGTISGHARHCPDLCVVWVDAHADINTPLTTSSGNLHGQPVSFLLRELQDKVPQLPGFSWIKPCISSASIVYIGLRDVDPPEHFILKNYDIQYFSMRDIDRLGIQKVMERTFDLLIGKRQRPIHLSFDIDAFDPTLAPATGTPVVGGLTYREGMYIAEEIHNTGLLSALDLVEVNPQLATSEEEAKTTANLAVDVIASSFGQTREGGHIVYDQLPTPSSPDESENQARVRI

[5] = target: T3, Proteasome subunit beta (Trypanosoma cruzi) (UniProt O96673); test: Trypanosoma cruzi proteasome chymotrypsin-like activity (TcProtChymo) assay.; note: in the data most compounds retested in dose-response had high values; type: functional; details: 9.37 µM
T3 sequence (whole entry): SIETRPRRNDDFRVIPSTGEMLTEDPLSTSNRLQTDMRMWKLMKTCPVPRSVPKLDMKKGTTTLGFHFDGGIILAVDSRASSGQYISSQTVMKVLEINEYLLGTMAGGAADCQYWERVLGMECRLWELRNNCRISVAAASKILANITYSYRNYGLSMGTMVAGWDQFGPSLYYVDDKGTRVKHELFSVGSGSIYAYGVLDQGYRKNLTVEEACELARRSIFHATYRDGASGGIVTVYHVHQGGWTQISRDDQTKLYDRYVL

Homo sapiens = species on record: Homo sapiens; test: To identify inhibition of the IFN signalling (Jak-Stat) pathway via expression of an eGFP reporter gene under the control of an IFN-stimulated response element (ISRE) containing MxA promoter.; type: functional; details: 30 µM
[6] = target: T4, Tyrosyl-tRNA synthetase, putative (Trypanosoma cruzi (strain CL Brener)) (UniProt Q4DSP6); test: Trypanosoma cruzi tyrosyl tRNA synthetase (TcYRS) _High Tyrosine SOP; type: functional; details: 30 µM; note: in the data most compounds retested in dose-response had high values
T4 sequence (whole entry): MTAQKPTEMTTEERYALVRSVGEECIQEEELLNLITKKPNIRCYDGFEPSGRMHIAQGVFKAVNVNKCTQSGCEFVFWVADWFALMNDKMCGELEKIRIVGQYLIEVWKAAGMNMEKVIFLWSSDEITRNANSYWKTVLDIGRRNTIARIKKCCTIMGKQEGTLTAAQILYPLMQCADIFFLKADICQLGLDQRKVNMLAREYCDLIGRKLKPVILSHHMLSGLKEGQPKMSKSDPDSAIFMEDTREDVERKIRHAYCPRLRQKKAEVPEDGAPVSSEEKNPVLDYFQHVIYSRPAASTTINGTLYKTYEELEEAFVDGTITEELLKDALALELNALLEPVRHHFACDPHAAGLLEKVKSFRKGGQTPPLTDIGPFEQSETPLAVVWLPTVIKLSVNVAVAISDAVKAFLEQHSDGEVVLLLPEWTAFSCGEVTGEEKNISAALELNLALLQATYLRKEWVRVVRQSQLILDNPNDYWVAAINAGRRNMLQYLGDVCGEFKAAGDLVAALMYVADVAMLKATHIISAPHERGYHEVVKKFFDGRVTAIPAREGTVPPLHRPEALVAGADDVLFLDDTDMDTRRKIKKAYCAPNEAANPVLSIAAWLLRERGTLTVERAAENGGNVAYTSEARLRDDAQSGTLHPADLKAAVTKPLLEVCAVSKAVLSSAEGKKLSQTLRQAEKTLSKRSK

[7] = target: T4, Tyrosyl-tRNA synthetase, putative (Trypanosoma cruzi (strain CL Brener)); test: Trypanosoma cruzi tyrosyl tRNA synthetase (TcYRS) SOP; type: functional; details: 30 µM
[8] = target: Chromo domain-containing protein 1 (Saccharomyces cerevisiae (strain ATCC 204508 / S288c) (Baker's yeast)) (UniProt P32657); test: ScCHD-1 Enzyme Inhibition Assay; type: functional; details: 30 µM; note: in the data most compounds retested in dose-response had high values
Chain of Chromo domain-containing protein 1 (Saccharomyces cerevisiae (strain ATCC 204508 / S288c) (Baker's yeast)) (P32657 whole entry, the tested form may be a part): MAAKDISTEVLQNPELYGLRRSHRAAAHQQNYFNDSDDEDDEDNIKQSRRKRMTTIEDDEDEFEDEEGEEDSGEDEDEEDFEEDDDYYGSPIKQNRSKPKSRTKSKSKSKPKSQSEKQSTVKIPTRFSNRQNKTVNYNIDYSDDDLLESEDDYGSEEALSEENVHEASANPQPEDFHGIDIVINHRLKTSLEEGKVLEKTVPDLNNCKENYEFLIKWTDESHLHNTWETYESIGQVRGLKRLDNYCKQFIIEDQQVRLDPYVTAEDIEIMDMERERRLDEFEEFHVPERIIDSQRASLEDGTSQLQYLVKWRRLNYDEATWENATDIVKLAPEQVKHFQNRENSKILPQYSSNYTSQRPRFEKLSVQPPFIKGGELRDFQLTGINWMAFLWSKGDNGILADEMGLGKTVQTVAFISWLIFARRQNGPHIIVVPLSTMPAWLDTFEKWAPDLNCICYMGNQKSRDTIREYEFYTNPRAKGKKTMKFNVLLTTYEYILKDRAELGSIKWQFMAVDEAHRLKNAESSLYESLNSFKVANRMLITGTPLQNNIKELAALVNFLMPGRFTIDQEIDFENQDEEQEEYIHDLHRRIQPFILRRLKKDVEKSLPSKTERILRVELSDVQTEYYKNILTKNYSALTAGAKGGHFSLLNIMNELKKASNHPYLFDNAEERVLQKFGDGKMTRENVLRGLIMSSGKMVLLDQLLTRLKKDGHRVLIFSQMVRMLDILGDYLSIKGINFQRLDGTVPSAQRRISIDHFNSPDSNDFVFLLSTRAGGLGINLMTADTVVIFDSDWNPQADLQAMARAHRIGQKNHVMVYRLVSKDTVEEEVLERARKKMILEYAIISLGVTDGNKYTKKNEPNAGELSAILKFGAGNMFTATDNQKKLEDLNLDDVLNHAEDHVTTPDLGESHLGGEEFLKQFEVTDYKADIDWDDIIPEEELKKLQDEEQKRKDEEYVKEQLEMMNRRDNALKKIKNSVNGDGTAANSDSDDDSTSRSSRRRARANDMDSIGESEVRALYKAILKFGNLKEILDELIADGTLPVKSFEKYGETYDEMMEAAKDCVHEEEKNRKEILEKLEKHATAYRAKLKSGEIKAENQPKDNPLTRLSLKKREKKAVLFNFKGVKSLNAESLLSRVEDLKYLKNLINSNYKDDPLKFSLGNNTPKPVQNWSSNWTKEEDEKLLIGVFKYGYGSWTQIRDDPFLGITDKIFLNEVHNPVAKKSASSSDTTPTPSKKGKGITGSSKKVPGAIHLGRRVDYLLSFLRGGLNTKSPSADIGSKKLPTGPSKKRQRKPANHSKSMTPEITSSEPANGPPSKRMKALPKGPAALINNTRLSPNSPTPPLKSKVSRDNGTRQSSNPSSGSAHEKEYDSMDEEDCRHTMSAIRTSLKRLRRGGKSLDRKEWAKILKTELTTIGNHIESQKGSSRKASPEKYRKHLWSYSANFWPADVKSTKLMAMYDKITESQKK

Chain of Protein translocase subunit SecA (Escherichia coli (strain K12)) (P10408 whole entry): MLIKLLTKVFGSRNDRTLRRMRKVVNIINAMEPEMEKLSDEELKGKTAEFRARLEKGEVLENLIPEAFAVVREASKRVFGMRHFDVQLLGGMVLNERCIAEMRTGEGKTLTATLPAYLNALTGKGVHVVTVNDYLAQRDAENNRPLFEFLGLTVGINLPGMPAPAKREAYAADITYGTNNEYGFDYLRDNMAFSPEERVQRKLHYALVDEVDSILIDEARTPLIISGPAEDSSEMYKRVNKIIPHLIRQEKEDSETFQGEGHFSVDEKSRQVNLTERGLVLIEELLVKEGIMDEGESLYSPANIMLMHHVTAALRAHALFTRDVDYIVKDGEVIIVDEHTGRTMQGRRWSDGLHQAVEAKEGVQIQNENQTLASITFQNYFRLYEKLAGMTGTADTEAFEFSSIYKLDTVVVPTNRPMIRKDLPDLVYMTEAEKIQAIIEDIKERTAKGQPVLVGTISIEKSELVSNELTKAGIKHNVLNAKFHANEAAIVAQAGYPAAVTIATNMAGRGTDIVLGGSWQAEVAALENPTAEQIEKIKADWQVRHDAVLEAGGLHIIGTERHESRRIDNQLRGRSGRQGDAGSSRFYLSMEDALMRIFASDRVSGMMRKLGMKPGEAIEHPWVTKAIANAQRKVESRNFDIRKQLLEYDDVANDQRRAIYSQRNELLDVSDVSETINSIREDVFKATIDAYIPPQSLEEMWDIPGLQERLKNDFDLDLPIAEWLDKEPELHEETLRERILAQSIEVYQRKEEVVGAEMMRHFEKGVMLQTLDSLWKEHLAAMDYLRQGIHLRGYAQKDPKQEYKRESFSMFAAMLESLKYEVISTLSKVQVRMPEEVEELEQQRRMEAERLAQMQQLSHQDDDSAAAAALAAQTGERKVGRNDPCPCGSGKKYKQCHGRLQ
Chain of Sialic acid-binding Ig-like lectin 9 (Homo sapiens) (Q9Y336 whole entry): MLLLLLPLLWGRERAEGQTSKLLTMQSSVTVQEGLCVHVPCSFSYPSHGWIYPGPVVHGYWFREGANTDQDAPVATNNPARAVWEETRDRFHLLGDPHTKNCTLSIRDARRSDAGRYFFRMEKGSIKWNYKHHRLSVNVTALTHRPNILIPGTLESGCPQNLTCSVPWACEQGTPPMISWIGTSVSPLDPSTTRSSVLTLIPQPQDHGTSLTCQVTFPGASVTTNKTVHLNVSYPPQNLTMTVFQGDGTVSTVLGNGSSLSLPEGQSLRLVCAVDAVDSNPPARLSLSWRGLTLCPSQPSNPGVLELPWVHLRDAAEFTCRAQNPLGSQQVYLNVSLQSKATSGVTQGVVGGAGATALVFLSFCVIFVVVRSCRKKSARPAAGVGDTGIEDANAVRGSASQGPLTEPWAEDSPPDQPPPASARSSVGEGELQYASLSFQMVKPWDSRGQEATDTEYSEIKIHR

Row | SMILES | Percent Effect [1] [%] | Percent Effect [2] [%] | Percent Effect [3] [%] | Percent Effect (Trypanosoma cruzi) [%] | Percent Effect [4] [%] | Percent Effect [5] [%] | Percent Effect (Homo sapiens) [%] | Percent Effect [6] [%] | Percent Effect [7] [%] | Percent Effect [8] [%]
1 | CNC(=O)c1ccc(CN(C(=O)c2scnc2C)C2CC2)cc1 | -5.91 | -7.69 | -10.3 | -0.845 | -2.87 | 3.67 | 17.5 | -3.35 | -6.02 | -4.57
2 | CNC(=O)c1ccc(C2CN(C(=O)COC)CCO2)nc1 (stereo not given) | 0.488 | 9.33 | 3.63 | -4.14 | 3.54 | 7.39 | 0.241 | 2.12 | 7.5 | -21.4
3 | CC(C)n1ccnc1CN1CCCN(C(=O)c2cc(Cl)c[nH]2)CC1 | -0.854 | 10.3 | -9.31 | -3.1 | 11.5 | 16.1 | 10.8 | 6.22 | 18.1 | -3.25
4 | Cc1ccc(C(=O)N2CCCC3(CCCC(=O)N3C)C2)cc1F (stereo not given) | -2.74 | 19.5 | -4.32 | -1.5 | 4.11 | 14.5 | 5.96 | 7.73 | 10 | -9.62
